# In PubChem BioAssay (NCI):
# The panel holds about 83,000 compounds, 20% with a hit somewhere; the sample as a whole holds those more often.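 Activity criterion: percent growth below 10, measured after cells in 96-well plates were exposed to a single compound concentration for 48 hours.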 A number with no mark means an inactive call. Activity calls are given as the source filed them.
# Legend:
# Test in all cases: NCI-60 one-dose screen, 48 h (100 = growth as untreated, 0 = no growth, -100 = all killed)
# A549/ATCC NSCLC = settings: 10 µM unless noted
# DU-145 prostate = settings: 10 µM unless noted
# K-562 leukemia = settings: 10 µM unless noted
# RXF 393 renal = settings: 10 µM unless noted
# SF-295 CNS = settings: 10 µM unless noted
# UACC-257 melanoma = settings: 10 µM unless noted
# HCT-15 colon = settings: 10 µM
# HT29 colon = settings: 10 µM unless noted
# LOX IMVI melanoma = settings: 10 µM unless noted
# SN12C renal = settings: 10 µM unless noted
# CAKI-1 renal = settings: 10 µM unless noted
# A498 renal = settings: 10 µM unless noted
# HL-60(TB) leukemia = settings: 10 µM unless noted
# MOLT-4 leukemia = settings: 10 µM
# OVCAR-8 ovarian = settings: 10 µM unless noted
# OVCAR-4 ovarian = settings: 10 µM unless noted
# SK-OV-3 ovarian = settings: 10 µM unless noted
# HS 578T breast = settings: 10 µM unless noted
# BT-549 breast = settings: 10 µM
# HCC-2998 colon = settings: 10 µM unless noted
Structure (SMILES),growth (A549/ATCC NSCLC),growth (DU-145 prostate),growth (K-562 leukemia),growth (RXF 393 renal),growth (SF-295 CNS),growth (UACC-257 melanoma),growth (HCT-15 colon),growth (HT29 colon),growth (LOX IMVI melanoma),growth (SN12C renal),growth (CAKI-1 renal),growth (A498 renal),growth (HL-60(TB) leukemia),growth (MOLT-4 leukemia),growth (OVCAR-8 ovarian),growth (OVCAR-4 ovarian),growth (SK-OV-3 ovarian),growth (HS 578T breast),growth (BT-549 breast),growth (HCC-2998 colon)
CC(C)Nc1ccc(Nc2ccccc2)cc1,24.1%,38.7%,24.6%,55.5%,12.5%,47.5%,84.3%,7.96% (active),14.5%,19.8%,41.6%,65.9%,69.3%,43.6%,28.1%,28.3%,27.7%,17.9%,22.8%,49.6%
Nc1ccc(N)c2c1Oc1ccccc1O2,107%,94.3%,92.1%,–,101%,102%,105%,110%,90.3%,86.1%,84.3%,92.9%,69.4%,81.6%,97.5%,110%,94.6%,75.2%,97.9%,108%
CCC(C)/C=C(C)/C=C/C(=O)c1c(O)c(-c2ccc(O)cc2)c[nH]c1=O (configuration not stated),63.1%,24.8%,39.2%,52.3%,57.5%,55.8%,38.8%,14.3%,40.2%,60.5%,-16.5% (active),47.6%,–,29.4%,51.2%,–,74.3%,52.7%,38.3%,47.5%
